# Measurements published in the supplement of paper PMC11732987, “Enantioselective OTUD7B fragment discovery through chemoproteomics screening and high-throughput optimisation” (Communications Chemistry, 2025).
# Unmarked numbers belong to inactive results.
# Assays:
# Assay in all cases: log2 ratio of Biotin-Ahx-Ub-VS probe labelling (fragment/DMSO); higher = less target engagement (more negative = stronger competition), active = hit call of the paper (q ≤ 0.05, log2 ratio ≤ -1)
# Conditions in all cases: compound concentration: 200 uM; treatment time: 3 h
# [1] = molecular target: T1, OTUD6B (UniProt Q8N6M0)
# T1 sequence (whole entry): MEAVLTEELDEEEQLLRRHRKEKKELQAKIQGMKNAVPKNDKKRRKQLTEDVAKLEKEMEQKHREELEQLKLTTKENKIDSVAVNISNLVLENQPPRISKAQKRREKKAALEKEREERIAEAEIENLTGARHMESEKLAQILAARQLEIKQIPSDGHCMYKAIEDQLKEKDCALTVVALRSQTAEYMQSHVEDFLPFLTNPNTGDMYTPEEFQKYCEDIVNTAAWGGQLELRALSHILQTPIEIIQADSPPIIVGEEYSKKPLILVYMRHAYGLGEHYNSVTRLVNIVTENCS
# Summary of the method: (§1)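 Each value is an average log2 ratio of fragment to vehicle, tested by unpaired t-test. The underlying Spectronaut label-free quantities were global-median-normalised, and only proteins with ≥2 unique peptides were included. Triplicate HEK293T lysate samples (495 µg) were exposed to fragment at 200 µM or vehicle for 3 h, then to Biotin-Ahx-Ub-VS at 0.5 µM final for 1 h, before NeutrAvidin enrichment of labelled DUBs, LysC and trypsin digestion, and diaPASEF LC-MS/MS.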
# [2] = molecular target: T2, OTUD7B (UniProt Q6GQQ9)
# T2 sequence (whole entry): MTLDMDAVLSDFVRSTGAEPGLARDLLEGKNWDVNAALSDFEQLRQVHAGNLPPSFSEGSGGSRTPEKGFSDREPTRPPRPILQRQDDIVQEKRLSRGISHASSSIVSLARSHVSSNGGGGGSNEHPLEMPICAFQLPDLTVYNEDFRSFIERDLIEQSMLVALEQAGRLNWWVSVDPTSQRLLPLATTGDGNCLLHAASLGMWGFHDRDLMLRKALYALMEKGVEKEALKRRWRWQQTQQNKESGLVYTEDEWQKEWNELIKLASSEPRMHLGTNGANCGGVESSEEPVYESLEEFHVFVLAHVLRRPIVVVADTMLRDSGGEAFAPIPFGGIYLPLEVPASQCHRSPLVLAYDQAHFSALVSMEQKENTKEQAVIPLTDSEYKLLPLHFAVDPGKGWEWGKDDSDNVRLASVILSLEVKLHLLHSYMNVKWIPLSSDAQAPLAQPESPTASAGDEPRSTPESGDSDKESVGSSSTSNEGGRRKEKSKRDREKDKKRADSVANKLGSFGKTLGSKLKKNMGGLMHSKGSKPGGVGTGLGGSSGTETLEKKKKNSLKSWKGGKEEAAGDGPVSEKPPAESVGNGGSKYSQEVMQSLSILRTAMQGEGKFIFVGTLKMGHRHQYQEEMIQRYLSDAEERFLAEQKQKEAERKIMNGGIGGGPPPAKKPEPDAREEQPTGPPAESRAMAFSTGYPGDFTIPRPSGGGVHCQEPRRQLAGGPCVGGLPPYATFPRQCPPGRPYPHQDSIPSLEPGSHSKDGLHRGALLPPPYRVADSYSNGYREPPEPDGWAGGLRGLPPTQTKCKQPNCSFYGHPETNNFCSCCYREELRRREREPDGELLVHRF
# Summary of the method: as §1
# [3] = molecular target: PRPF8 (UniProt Q6P2Q9)
# Summary of the method: as §1
# [4] = molecular target: T3, PSMD7 (UniProt P51665)
# T3 sequence (whole entry): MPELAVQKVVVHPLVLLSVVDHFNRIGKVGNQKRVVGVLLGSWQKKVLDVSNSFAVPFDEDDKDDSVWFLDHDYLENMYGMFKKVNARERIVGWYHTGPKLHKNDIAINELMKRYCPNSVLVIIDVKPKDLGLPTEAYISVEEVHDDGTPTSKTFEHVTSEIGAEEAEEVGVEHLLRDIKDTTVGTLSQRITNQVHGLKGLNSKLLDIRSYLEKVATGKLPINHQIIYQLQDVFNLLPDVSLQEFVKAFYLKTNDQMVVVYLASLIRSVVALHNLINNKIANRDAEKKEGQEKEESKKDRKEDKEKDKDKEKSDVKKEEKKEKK
# Summary of the method: as §1
# [5] = molecular target: UCHL1 (UniProt P09936)
# Summary of the method: as §1
# [6] = molecular target: T4, UCHL3 (UniProt P15374)
# T4 sequence (whole entry): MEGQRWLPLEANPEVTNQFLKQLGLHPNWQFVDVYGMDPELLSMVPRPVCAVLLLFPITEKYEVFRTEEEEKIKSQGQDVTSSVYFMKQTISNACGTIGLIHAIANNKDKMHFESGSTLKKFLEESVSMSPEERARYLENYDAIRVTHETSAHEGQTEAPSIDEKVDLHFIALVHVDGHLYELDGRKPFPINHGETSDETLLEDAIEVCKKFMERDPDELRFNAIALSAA
# Summary of the method: as §1
# [7] = molecular target: T5, UCHL5 (UniProt Q9Y5K5)
# T5 sequence (whole entry): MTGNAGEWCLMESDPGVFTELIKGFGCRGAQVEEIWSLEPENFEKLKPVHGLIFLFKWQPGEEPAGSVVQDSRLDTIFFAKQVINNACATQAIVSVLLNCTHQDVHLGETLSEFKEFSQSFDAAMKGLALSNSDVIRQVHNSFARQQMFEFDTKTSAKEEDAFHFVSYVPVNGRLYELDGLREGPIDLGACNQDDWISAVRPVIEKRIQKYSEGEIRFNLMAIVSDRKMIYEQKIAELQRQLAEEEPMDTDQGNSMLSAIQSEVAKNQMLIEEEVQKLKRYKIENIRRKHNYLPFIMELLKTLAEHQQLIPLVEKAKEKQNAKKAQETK
# Summary of the method: as §1
# [8] = molecular target: USP10 (UniProt Q14694)
# Summary of the method: as §1
# [9] = molecular target: T6, USP15 (UniProt Q9Y4E8)
# T6 sequence (whole entry): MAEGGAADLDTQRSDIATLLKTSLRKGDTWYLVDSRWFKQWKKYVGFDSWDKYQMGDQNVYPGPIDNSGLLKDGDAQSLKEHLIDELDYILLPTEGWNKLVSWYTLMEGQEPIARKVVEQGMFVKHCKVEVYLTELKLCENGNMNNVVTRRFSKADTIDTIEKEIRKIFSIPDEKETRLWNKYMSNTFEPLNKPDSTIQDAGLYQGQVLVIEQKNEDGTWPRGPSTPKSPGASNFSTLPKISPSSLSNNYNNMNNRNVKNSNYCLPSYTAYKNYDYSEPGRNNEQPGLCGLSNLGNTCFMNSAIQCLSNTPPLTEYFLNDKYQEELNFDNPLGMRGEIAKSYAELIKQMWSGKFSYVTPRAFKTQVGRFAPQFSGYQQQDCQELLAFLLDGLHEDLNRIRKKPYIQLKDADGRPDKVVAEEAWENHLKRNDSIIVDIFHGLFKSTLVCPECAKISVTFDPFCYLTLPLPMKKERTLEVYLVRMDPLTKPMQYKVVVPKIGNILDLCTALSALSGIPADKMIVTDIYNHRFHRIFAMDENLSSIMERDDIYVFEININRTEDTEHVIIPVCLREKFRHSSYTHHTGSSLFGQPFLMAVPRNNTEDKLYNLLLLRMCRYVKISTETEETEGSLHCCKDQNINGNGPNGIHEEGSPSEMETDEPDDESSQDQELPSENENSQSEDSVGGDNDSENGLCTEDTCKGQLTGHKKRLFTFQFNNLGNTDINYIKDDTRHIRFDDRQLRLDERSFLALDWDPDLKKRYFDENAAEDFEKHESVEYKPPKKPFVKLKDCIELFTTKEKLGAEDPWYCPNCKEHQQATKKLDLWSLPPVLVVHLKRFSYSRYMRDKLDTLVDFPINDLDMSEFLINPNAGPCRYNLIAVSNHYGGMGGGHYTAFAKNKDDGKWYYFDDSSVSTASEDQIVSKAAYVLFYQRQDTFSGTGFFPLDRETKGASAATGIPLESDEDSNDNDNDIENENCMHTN
# Summary of the method: as §1
# [10] = molecular target: USP16 (UniProt Q9Y5T5)
# Summary of the method: as §1
# Sequence of UCHL1 (P09936 whole entry, looked up): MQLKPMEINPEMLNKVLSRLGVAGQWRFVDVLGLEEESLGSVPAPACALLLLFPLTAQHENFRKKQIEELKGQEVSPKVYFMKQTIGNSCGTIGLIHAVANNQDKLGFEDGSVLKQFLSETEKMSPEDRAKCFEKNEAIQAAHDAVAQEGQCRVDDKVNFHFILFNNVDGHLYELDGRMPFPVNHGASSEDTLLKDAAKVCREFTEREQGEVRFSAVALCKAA
# Sequence of USP10 (Q14694 whole entry): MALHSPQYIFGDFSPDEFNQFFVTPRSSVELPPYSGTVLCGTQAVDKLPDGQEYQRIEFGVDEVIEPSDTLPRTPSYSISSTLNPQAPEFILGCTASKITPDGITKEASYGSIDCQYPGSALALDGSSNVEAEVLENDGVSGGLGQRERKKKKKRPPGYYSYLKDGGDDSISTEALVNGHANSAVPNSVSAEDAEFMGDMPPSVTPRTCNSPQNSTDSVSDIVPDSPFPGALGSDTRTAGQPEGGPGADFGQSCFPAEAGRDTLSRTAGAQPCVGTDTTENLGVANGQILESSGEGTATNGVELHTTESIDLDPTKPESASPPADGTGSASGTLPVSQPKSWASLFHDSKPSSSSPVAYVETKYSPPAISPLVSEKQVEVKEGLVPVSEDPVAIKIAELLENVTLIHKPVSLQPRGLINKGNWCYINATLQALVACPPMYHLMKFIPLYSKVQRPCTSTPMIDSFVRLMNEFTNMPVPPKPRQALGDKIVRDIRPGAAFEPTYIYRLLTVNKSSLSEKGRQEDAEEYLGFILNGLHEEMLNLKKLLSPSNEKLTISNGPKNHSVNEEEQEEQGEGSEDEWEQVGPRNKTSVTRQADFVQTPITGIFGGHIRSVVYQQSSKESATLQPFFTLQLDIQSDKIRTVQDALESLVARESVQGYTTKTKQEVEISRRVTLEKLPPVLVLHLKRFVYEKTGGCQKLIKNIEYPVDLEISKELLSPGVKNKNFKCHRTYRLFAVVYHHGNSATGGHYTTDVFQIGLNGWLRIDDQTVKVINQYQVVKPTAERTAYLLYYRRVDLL
# Sequence of USP16 (Q9Y5T5 whole entry, looked up): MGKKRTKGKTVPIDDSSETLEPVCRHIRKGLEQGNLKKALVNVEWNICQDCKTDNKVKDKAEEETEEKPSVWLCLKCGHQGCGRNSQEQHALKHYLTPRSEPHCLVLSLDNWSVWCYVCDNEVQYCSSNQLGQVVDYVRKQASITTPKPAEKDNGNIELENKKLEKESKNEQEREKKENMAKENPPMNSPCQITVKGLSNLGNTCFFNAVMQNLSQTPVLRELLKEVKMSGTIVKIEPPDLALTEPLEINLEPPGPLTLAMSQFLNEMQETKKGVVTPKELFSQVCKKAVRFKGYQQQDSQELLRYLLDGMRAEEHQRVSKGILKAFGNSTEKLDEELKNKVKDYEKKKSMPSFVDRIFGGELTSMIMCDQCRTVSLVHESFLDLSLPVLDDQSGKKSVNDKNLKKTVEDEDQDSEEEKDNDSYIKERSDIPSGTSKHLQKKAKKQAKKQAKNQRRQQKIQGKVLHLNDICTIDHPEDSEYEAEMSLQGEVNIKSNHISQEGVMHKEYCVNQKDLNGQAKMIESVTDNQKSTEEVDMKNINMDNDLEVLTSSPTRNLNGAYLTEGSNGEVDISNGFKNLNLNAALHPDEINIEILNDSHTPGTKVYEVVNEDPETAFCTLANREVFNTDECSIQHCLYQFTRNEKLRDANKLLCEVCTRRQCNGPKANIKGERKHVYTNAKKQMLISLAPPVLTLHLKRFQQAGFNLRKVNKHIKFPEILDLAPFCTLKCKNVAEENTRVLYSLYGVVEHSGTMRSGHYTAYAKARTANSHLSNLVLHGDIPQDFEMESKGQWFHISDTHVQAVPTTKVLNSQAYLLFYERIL
smiles,measurement,setting,value
Cl.O=C(CCl)NCc1cc2c(nc1O)CCCC2,log2 ratio of Biotin-Ahx-Ub-VS probe labelling,[1],-0.123
same,log2 ratio of Biotin-Ahx-Ub-VS probe labelling,[2],-0.66
same,log2 ratio of Biotin-Ahx-Ub-VS probe labelling,[3],-0.141
same,log2 ratio of Biotin-Ahx-Ub-VS probe labelling,[4],-0.244
same,log2 ratio of Biotin-Ahx-Ub-VS probe labelling,[5],-1.64 (active)
same,log2 ratio of Biotin-Ahx-Ub-VS probe labelling,[6],0.175
same,log2 ratio of Biotin-Ahx-Ub-VS probe labelling,[7],-0.407
same,log2 ratio of Biotin-Ahx-Ub-VS probe labelling,[8],-0.083
same,log2 ratio of Biotin-Ahx-Ub-VS probe labelling,[9],-0.148
same,log2 ratio of Biotin-Ahx-Ub-VS probe labelling,[10],-0.389
